Several values for one entry are separate records, joined by “and”; a condition that tells them apart may be missing. Equal entries are not always repeated. Among all 310,000 compounds or so, about 17,000 (5.5%) were called active. Entries that show only a call come without a potency. Not shown: some 11% with an inconclusive outcome. This excerpt belongs to a sample that is enriched for actives. A number with no mark means an inactive call. Calls follow the shape of the dose curve; as a rule, active = well fitted inhibition curve with a large enough effect; inconclusive = small, poorly fitted or top-dose-only effect, or effect the other way; inactive = no such curve, though single readings can be large or run the other way.
Potency is read from the fitted curve at half-maximal effect.

Sequence of Nuclear receptor ROR-gamma (Mus musculus) (P51450 whole entry, looked up, the tested form may be a part): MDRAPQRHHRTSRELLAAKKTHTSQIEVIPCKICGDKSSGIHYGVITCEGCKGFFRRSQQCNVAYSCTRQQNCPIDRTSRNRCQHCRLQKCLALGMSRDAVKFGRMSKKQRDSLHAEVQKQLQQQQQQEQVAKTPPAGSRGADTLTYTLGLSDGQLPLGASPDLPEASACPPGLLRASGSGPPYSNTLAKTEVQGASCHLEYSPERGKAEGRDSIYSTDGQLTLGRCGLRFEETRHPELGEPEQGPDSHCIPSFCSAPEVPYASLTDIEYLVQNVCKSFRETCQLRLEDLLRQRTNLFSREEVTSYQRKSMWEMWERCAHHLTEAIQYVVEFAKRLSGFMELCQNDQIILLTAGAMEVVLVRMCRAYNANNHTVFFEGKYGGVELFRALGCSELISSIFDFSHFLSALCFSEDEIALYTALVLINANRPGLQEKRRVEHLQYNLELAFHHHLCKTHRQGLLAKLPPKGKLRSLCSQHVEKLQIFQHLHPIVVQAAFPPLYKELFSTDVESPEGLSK

The test concerns the target Nuclear receptor ROR-gamma (Mus musculus) (UniProt P51450). In words: qHTS for inhibitors of ROR gamma transcriptional activity. Also: nearly all actives have a fitted effect of over 60% in size. Conditions: Drosophila S2 Gal4-RORgamma UAS-luciferase reporter, 20 h; series mostly up to 53.6 µM. In outline: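 Compounds are pin-transferred onto Drosophila Schneider cells expressing a copper-inducible Gal4–ROR gamma transactivation domain fusion. After 1 hr, copper sulfate is added to 700 uM final; luciferase is read 20 hr later.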
For `CSc1ccccc1NC(=O)c1ccc2c(c1)CCN2S(C)(=O)=O`, the Potency entry is “inactive”.
On the same count and under the same terms, in the case of `Cc1ccc(CN2CCN(c3ncccn3)CC2)c(C)c1` it was “inactive”; in that of `O=C(CCc1ccccc1F)N1CCN(c2ccccc2)CC1`, “inactive”.
The same measure, in the same setting: the value for `O=C(O)CCCn1c(=O)c2cccn2c2ccc(F)cc21` was “inactive”; that for `Cc1ccc(-c2noc(C3CCCN(C(=O)c4cccc(Cl)c4)C3)n2)o1` (stereo not given) was “inactive”; that for `COCn1c(COc2ccccc2)nc2ccccc21` was “inactive”.
Same read-out and setting: in the case of `COc1ccc(S(=O)(=O)NCCc2cc3ccc(C)c(C)c3[nH]c2=O)cc1` it was “inactive”; in that of `COc1cc2c(cc1OC)C(c1cccc([N+](=O)[O-])c1)=NCC2`, “inactive”; in that of `Cc1nn2c3ccccc3nc2n(C)c1=O`, “inactive”.
As to `FC(F)(F)c1ccc(-n2cn[nH]c2=S)cc1`, the Potency is 10 µM (active).
Still for that read-out and setting: in the case of `CCOC(=O)N1CCN(CC(=O)c2c(C)[nH]c3ccccc23)CC1` it was “inactive”; in that of `Cc1cc(-c2csc(N)n2)c(C)n1Cc1ccccc1`, “inactive”; in that of `O=C(COc1ccc2ccc(=O)oc2c1)NCC(O)c1ccccc1` (stereo not given), “inactive”.
Same read-out and setting: in the case of `Cc1coc(C)c1C(=O)CC1(O)C(=O)N(C)c2ccc(Cl)cc21` (stereo not given) it was “inactive”.
Same read-out and setting: in the case of `Nc1ccn(C2CC(O)C(CO)O2)c(=O)n1` (stereo not given) it was “inactive”; in that of `Cn1c(-c2sccc2OCc2cccc(C(F)(F)F)c2)n[nH]c1=S`, 4.47 µM (active).
Turning to `CN(CC(=O)Nc1ccccc1F)CC(=O)Nc1ccccc1Br`, the Potency entry was “inactive”.
The same measure, in the same setting: the value for `Cc1nc2cc3c(cc2s1)OCO3` was “inactive”.
Still for that read-out and setting: in the case of `CCOc1ccc2c(c1)c(=O)c(S(=O)(=O)c1ccc(C)cc1)cn2CC` it was “inactive”.
Still for that read-out and setting: in the case of `S=C1NC(c2ccccc2)=NCN1c1ccc(Br)cc1` it was 8.91 µM (active); in that of `Cc1cc(C)c2nc(NC(=O)c3ccc4c(c3)OCO4)sc2c1`, 0.251 µM (active); in that of `CCCCOC(=O)c1[nH]c(C)c(C(=O)OC)c1C`, “inactive”.
On to `Cn1c(CNC(=O)C(C)(C)C)nc2ccccc21`, for which the activity change, negative = inhibition is 20.1% [at 0.365 µM].
For the compound `Cc1cc(NC(=O)CSc2nnnn2-c2ccc(F)cc2)no1`, the Potency entry was “inactive”.
Still for that read-out and setting: the value for `COc1ccc(S(=O)(=O)NC(C)C(=O)NCc2ccncc2)cc1Cl` (stereo not given) was “inactive”; that for `COc1cccc2c(C)c(C(=O)O)[nH]c12` was 2 µM (active); that for `Cc1ccc(S(=O)(=O)N2CCC(C)CC2)cc1C(=O)NCc1ccccn1` was “inactive”.
Same read-out and setting: the value for `COc1ccccc1NC(=O)C1=C(C)NC(=O)NC1c1ccc(C)s1` (stereo not given) was “inactive”; that for `COc1ccccc1OCC(=O)Nc1c2c(nn1-c1ccc(F)cc1)CS(=O)(=O)C2` was “inactive”.
Still for that read-out and setting: in the case of `O=C(c1ccccc1)N1CCC(CC2CC(c3ccc(Cl)cc3)=NO2)(C(=O)NCC2CCCCC2)CC1` (stereo not given) it was “inactive”.
`Cc1cc2ccccc2n1CCC(=O)O`: the Potency result was “inactive”.
Still for that read-out and setting: the value for `O=C(CCCCCNC(=O)c1ccccc1)N/N=C/c1ccccc1` was “inactive”.
With `Cc1cccc(OCc2ccc(C(=O)Nc3ccc(F)cc3)cc2)c1`, the Potency result is “inactive”.
Take `Brc1ccc(OCCn2ccnc2)cc1`: the Potency entry was “inactive”.
Consider `c1ccc(-c2cn3c(n2)CCc2ccc4cccnc4c2-3)cc1`, for which the Potency was 3.55 µM (active).
Same read-out and setting: the value for `Cc1ccc(NC(=O)OCCNC(=O)c2ccncc2)cc1` was “inactive”; that for `Cc1noc(NS(=O)(=O)c2ccc(N/C=C/C(=O)c3ccccc3)cc2)c1C` was “inactive”.
The same measure, in the same setting: in the case of `CCOC(=O)C1Cn2c(nc3c(c2=O)C(C)(CC)Cc2ccccc2-3)S1` (stereo not given) it was “inactive”; in that of `Cc1ccc(-c2cnc(NC(=O)CCC(=O)N(C)Cc3ccccc3)n2C)cc1`, 2.24 µM (active).
On the same count and under the same terms, in the case of `CC(C(=O)NC1CCCCC1)N1C(=O)c2cccc3cccc1c23` (stereo not given) it was “inactive”; in that of `O=C(O)COc1ccc(/C=N/O)cc1Br`, “inactive”; in that of `COc1ccc(NS(=O)(=O)c2ccc3oc(SCC(N)=O)nc3c2)cc1`, “inactive”.
Consider `O=C(/C=C/c1ccc2c(c1)OCCO2)c1ccc(O)cc1`, for which the Potency is 1.26 µM (active).
The same measure, in the same setting: in the case of `Cc1ccnc(N2CCCC(C(=O)NC3CC3)C2)n1` (stereo not given) it was “inactive”; in that of `COc1ccccc1N1CCC(N2CCN(CC(C)(C)C)C(CCO)C2)CC1` (stereo not given), “inactive”.
Still for that read-out and setting: the value for `O=C(O)/C=C\C(=O)Nc1ccc(OCc2ccccc2)cc1` was “inactive”; that for `Cc1ccc2c(C)c(C(=O)N(C)Cc3ccncn3)oc2c1C` was “inactive”; that for `Cc1cc(C)c(S(=O)(=O)c2cc(F)ccc2C)c(=O)[nH]1` was “inactive”.
Same read-out and setting: in the case of `CCOC(=O)C1=C(C)NC(=O)NC1c1ccccc1` (stereo not given) it was “inactive”; in that of `COc1ccc(Oc2ncc3nc(C)c(=O)n(-c4ccccc4)c3n2)cc1`, “inactive”; in that of `COC(c1ccccc1)(c1ccccc1)C(Oc1nc(C)cc(C)n1)C(=O)O` (stereo not given), “inactive”.
Turning to `CCc1ccc(NC(=O)NC(C)c2ccc3c(c2)OCO3)cc1` (stereo not given), the Potency result was “inactive”.
Consider `COc1cc(NS(=O)(=O)c2ccc3ccccc3c2)c2ncccc2c1`, for which the Potency was 1.12 µM (active) and 178 nM (active).
The same measure, in the same setting: the value for `Cc1ccc(OCc2n[nH]c(=S)n2-c2ccc(C)cc2)cc1` was “inactive”; that for `COC(=O)c1ccc(CN2CCC(CO)(Cc3ccc(OC)cc3)CC2)cc1` was “inactive”; that for `CN(Cc1ccccc1)C(=O)CSc1nc2ccccc2[nH]1` was “inactive”.
The same measure, in the same setting: the value for `CCCc1nn(C)c2c(=O)[nH]c(-c3cc(S(N)(=O)=O)ccc3OCC)nc12` was “inactive”; that for `CC(C)(C)C1CCC(=NNC(=O)c2cc(-c3ccccc3)n[nH]2)CC1` (stereo not given) was 11.2 µM (active).
On the same count and under the same terms, in the case of `O=S(=O)(NCc1cccnc1)c1ccc(Br)s1` it was “inactive”; in that of `CCCC(=O)N1CCN(c2nnc(-c3ccc(C)cc3)c3ccccc23)CC1`, “inactive”.
For `CCN(CC)CCn1cnc2c1c(=O)[nH]c(=O)n2Cc1ccccc1`, the Potency entry was “inactive”.
Turning to `CC(NC(=S)Nc1ccc(OC(F)F)cc1)c1ccc(F)cc1` (stereo not given), the Potency is 3.16 µM (active).
On the same count and under the same terms, the value for `Cc1ccc2c(c1)N(CC(=O)N1CCC(O)CC1)C(=O)CO2` was “inactive”.
On the same count and under the same terms, the value for `COC(=O)[C@@H]1CCCN1C(=O)c1cc(COc2cccc3cccnc23)on1` was “inactive”.
Same read-out and setting: in the case of `Cc1cccc(N(C(=O)c2sc(C)nc2C)C(C(=O)NCC2CCCO2)c2ccccc2)c1` (stereo not given) it was “inactive”.
As to `Cc1ccc(S(=O)(=O)CC(=O)NC(C)c2ccccc2)cc1` (stereo not given), the Potency result is “inactive”.
The same measure, in the same setting: in the case of `O=C(c1n[nH]c2c1CCC2)N1CCCC(Nc2cccc(F)c2)C1` (stereo not given) it was “inactive”; in that of `CCn1c(=O)cc(OCC(=O)NCCCN2CCN(c3cccc(Cl)c3)CC2)c2ccccc21`, “inactive”.
With `CCn1c(SCC(=O)Nc2ccc(Br)cc2)nc2sc3c(c2c1=O)CCN(C)C3`, the Potency entry is “inactive”.
On the same count and under the same terms, in the case of `COc1ccc(OCC(O)CN(C)C(=O)C(C)Oc2ccccc2)cc1` (stereo not given) it was “inactive”.
On the same count and under the same terms, the value for `CC1(C)C(c2cccs2)=[N+]([O-])C2(CCCCC2=O)N1O` (stereo not given) was “inactive”; that for `Cc1noc(C)c1C(=O)N1CCOCC1` was “inactive”.
For `Cc1ccc(C2NC(=S)NC3=C2N2CCC3CC2)cc1` (stereo not given), the Potency was 11.2 µM (active).
Consider `Cc1cc(C)c2c(Cn3ccnc3)cc(=O)oc2c1`, for which the Potency result was “inactive”.
As for `CC(C)Oc1ccc(Cc2n[nH]c(=S)n2Cc2ccccc2)cc1Cl`, the Potency was 3.98 µM (active).
On the same count and under the same terms, in the case of `O=C1C(=O)N(CC2COc3ccccc3O2)c2ccccc21` (stereo not given) it was “inactive”; in that of `O=S(=O)(NCc1ccccn1)c1ccc(F)cc1`, “inactive”.
Turning to `COc1ccc(C2=NS(=O)(=O)N(C)C(C(=O)N(C)Cc3ccccc3)=C2)cc1`, the Potency entry was “inactive”.
`COc1cccc(NC(=O)c2nn(-c3ccc(OC)cc3OC)c(=O)c3ccccc23)c1`: the Potency entry is “inactive”.
For `CCOC(=O)c1ccc(NC(=S)N2CCN(c3ccccn3)CC2)cc1`, the Potency result was “inactive”.
Still for that read-out and setting: the value for `COc1ccc(NC(=O)CCC(=O)Nc2nnc(C3CCCCC3)s2)cc1` was “inactive”; that for `CCn1c(Cc2ccc(OC)cc2)nnc1SCC(=O)Nc1ccc(N2CCOCC2)cc1` was “inactive”.
Still for that read-out and setting: in the case of `CCOc1ccccc1CNS(=O)(=O)c1cc(-c2cc(C)no2)ccc1C` it was “inactive”.
Same read-out and setting: in the case of `Cc1ccc(CNS(=O)(=O)c2ccc3c(c2)N(C)CCO3)cc1` it was “inactive”; in that of `Cc1ccc(SCCC(=O)NCc2ccccn2)cc1`, 8.91 µM (active); in that of `COc1cc(NC(=O)C2=C(C)OCCS2)c(Cl)cc1C(=O)NCCN1CCN(C)CC1`, “inactive”.
For the compound `COc1ccc(C2c3[nH]c4ccccc4c3C[C@H]3C(=O)N(CC(C)C)CC(=O)N23)c(OC)c1` (stereo not given in full), the Potency result is “inactive”.
Still for that read-out and setting: in the case of `CCCNC(=O)c1cnc(-c2ccccc2)nc1-c1ccccc1` it was “inactive”; in that of `C[C@H](NC(=O)[C@@H]1Cc2ccccc2CN1C(=O)OC(C)(C)C)C(=O)NC1CCCC1`, “inactive”; in that of `Cc1ccc(C)c(NC(=S)NNC(=O)c2csc(C)c2)c1`, 3.55 µM (active).
The same measure, in the same setting: the value for `CCCCN(C)CCCNC(=O)c1cc(-c2cccs2)nc2ccccc12` was “inactive”.
In the case of `NNC(=O)c1nnn(-c2nonc2N)c1CN1CCCC1`, the Potency entry was “inactive”.
Same read-out and setting: in the case of `CCc1ccc(OCC(=O)NCC(c2ccc(Cl)cc2)N2CCCCC2)cc1` (stereo not given) it was “inactive”; in that of `CCOc1ccc(-c2n[nH]c(C)c2-c2ccccn2)c(O)c1`, 17.8 µM (active).
Still for that read-out and setting: the value for `O=C(NC(=S)Nc1ccc(S(=O)(=O)Nc2ncccn2)cc1)c1cccc(Br)c1` was “inactive”; that for `CN1CCN(c2ccccc2NC(=O)COc2ccc(C3CCCCC3)cc2)CC1` was “inactive”.
As for `O=C(Cc1cccs1)Nc1ccc([N+](=O)[O-])cc1`, the Potency entry is “inactive”.
On the same count and under the same terms, the value for `CC(C)CNC(=S)NC(=O)c1ccc(Cl)cc1` was 3.98 µM (active); that for `O=C1CCC(C(=O)N2CCN(c3ccccc3Cl)CC2)CN1CC1CCCCC1` (stereo not given) was “inactive”.
The same measure, in the same setting: in the case of `COc1ccccc1NC(=O)Nc1nnc(Cc2ccc(F)cc2)s1` it was “inactive”.

For the origin of these results see PubChem BioAssay AID2551 (National Center for Advancing Translational Sciences (NCATS), 2010).
